Results filed as inconclusive are left out. The source made the active and inactive calls. Calls follow the shape of the full dose curve.
Test system: not listed separately
Assay: Natriuretic polypeptide receptor (hNpr1) antagonism - Pilot counterscreen GloSensor control cell line (AID 1347045)
Settings: HEK293 cGMP GloSensor cells, SNP-stimulated luminescence, 20 min; series mostly up to 38.3 µM; activity change, negative = inhibition: at the top concentration
Outline: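 This counterscreen uses HEK293 cells expressing the GIP/pGS-40F cGMP biosensor. Compound-treated cells are challenged with 50 uM sodium nitroprusside, and the luciferase signal is compared before and after stimulation.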
% is scaled to controls: 0 for no effect and ±100 for the full control effect.

Row | SMILES | activity change, negative = inhibition
1 | Cc1[nH]c(=O)c(C#N)cc1-c1ccc2nccn2c1 | 12.1% (inactive)
2 | OC(CN1CCC(Cc2ccc(F)cc2)CC1)c1ccc(Cl)cc1 (stereo unspecified) | -2.36% (inactive)
3 | CC(C)C[C@H](NC(=O)[C@@H](O)[C@H](N)Cc1ccccc1)C(=O)O | 9.85% (inactive)

Molecular target: Atrial natriuretic peptide receptor 1 (Homo sapiens) (UniProt P16066)
Sequence (P16066 whole entry, looked up): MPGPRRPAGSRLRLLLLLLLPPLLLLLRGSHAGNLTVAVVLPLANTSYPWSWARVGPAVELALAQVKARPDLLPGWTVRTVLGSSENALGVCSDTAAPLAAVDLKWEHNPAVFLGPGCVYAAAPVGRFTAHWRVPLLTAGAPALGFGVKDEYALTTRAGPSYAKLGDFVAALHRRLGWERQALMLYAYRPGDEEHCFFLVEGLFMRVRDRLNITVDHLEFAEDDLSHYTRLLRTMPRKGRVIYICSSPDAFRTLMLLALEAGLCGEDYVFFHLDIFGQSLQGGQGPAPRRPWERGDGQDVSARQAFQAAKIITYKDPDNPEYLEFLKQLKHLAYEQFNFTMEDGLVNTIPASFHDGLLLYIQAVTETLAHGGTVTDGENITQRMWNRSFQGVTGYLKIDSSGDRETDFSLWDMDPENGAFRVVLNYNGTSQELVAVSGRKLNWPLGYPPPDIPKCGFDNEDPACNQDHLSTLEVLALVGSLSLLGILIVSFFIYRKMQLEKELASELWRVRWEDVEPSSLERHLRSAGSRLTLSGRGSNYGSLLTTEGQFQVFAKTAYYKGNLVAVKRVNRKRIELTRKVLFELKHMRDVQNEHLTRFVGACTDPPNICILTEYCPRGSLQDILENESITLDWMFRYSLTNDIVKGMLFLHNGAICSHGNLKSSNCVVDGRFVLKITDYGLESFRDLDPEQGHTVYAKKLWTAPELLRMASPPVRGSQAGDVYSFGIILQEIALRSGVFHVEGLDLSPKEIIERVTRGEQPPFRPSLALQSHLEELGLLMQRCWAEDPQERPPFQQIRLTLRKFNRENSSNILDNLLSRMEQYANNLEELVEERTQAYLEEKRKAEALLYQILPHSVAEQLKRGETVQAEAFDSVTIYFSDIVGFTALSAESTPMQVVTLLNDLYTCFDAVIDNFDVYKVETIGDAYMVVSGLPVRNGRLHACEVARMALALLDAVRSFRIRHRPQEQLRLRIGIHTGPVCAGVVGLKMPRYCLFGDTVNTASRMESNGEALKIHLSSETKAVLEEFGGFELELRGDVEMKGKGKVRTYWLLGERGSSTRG
Assay: Natriuretic polypeptide receptor (hNpr1) antagonism - Pilot screen (AID 1347049);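 also: agonist-evoked cGMP luminescence read 20 min after hNppA addition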
Settings: hNpr1 cells, antagonist mode cGMP read-out; series mostly up to 57.5 µM; activity change, negative = inhibition: at the top concentration
Outline: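 HEK293 cells co-expressing hNpr1 and the GloSensor pGS-40F cGMP luciferase sensor were preloaded with 2% GloSensor reagent for 2 h. Compounds were added for 30 min at room temperature, then cells were stimulated with 0.1 nM hNppA for 20 min before luminescence readout.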

Row | SMILES | activity change, negative = inhibition
4 | Cc1[nH]c(=O)c(C#N)cc1-c1ccc2nccn2c1 | 0.65% (inactive)
5 | CC(C)(Sc1ccc(CCN(CCCCC2CCCCC2)C(=O)NC2CCCCC2)cc1)C(=O)O | -6.45% (inactive)
6 | OC(CN1CCC(Cc2ccc(F)cc2)CC1)c1ccc(Cl)cc1 (stereo unspecified) | 8.2% (inactive)
7 | CC(C)C[C@H](NC(=O)[C@@H](O)[C@H](N)Cc1ccccc1)C(=O)O | -3.44% (inactive)

Molecular target: Atrial natriuretic peptide receptor 2 (Homo sapiens) (UniProt P20594)
Sequence (P20594 whole entry, looked up): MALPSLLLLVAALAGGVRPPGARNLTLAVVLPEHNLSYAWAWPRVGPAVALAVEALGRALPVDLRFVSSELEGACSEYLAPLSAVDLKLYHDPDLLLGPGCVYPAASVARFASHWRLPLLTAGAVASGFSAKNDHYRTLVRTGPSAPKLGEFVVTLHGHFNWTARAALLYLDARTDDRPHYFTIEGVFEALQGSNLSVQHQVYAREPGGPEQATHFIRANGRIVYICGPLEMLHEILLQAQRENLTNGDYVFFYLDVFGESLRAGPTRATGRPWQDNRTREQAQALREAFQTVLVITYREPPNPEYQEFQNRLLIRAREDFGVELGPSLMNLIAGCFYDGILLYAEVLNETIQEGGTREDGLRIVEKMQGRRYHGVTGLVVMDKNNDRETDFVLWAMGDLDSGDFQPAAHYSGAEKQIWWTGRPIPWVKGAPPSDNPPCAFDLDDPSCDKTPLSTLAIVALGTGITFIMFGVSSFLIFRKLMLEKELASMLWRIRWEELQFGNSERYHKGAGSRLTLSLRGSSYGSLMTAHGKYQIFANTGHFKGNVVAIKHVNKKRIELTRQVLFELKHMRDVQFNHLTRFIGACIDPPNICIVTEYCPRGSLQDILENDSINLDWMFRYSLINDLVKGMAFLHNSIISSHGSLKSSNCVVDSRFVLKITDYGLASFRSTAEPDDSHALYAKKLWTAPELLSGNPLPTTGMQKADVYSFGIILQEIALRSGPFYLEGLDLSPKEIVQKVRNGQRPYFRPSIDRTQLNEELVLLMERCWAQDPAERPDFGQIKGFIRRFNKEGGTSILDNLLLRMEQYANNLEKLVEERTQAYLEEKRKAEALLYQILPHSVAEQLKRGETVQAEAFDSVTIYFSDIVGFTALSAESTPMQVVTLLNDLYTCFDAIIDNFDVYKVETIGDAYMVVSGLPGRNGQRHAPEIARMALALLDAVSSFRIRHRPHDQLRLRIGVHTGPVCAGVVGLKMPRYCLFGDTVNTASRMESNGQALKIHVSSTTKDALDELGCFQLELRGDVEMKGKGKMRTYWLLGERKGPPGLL
Assay: Natriuretic polypeptide receptor (hNpr2) antagonism - Pilot subtype selectivity assay (AID 1347050)
Settings: NPR2-expressing cells, cGMP antagonist-mode read-out; series mostly up to 38.3 µM; activity change, negative = inhibition: at the top concentration
Outline: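 cGMP-sensor HEK293/hNpr2 cells; 2% GloSensor reagent 2 h RT; compounds 30 min; baseline luminescence read; 1 nM hNppC agonist 20 min RT; final luminescence read by CCD camera. Antagonism = reduced post-agonist signal.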

Row | SMILES | activity change, negative = inhibition
8 | Cc1[nH]c(=O)c(C#N)cc1-c1ccc2nccn2c1 | -0.609% (inactive)
9 | CC(C)(Sc1ccc(CCN(CCCCC2CCCCC2)C(=O)NC2CCCCC2)cc1)C(=O)O | -0.708% (inactive)
10 | OC(CN1CCC(Cc2ccc(F)cc2)CC1)c1ccc(Cl)cc1 (stereo unspecified) | 13.4% (inactive)
11 | CC(C)C[C@H](NC(=O)[C@@H](O)[C@H](N)Cc1ccccc1)C(=O)O | 1.06% (inactive)
